The source of these data is PubChem BioAssay (NCI).

This is part of a sample that, as a whole, favours compounds with a hit. Of some 83,000 tested, about 20% had one in any assay.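 Percent growth is the endpoint: 0 to 100 indicates growth inhibition (40 means 60% inhibition), 0 means no net growth, and negative values indicate cell death.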 Unmarked numbers belong to inactive results. Activity calls are given as the source filed them. The calls were made as follows: active = growth percent below 10; inactive = the rest.

Holding throughout (assay): NCI-60 one-dose screen, 48 h (100 = growth as untreated, 0 = no growth, -100 = all killed)
One assay concerns SK-MEL-2 melanoma. As to conditions: 10 µM unless noted.
A further assay has as its system EKVX NSCLC. As to conditions: 10 µM unless noted.
The next assay relates to SN12C renal. Particulars: 10 µM unless noted.
The next assay has as its system UO-31 renal. As to conditions: 10 µM unless noted.
A further assay deals with TK-10 renal. As to conditions: 10 µM unless noted.
For a further assay, the system named is ACHN renal. Particulars: 10 µM unless noted.
The next assay concerns CAKI-1 renal. As to conditions: 10 µM unless noted.
The subject of a further assay is A498 renal. As to conditions: 10 µM unless noted.
The test system of another assay is CCRF-CEM leukemia. Particulars: 10 µM unless noted.
In the next assay the test system is MOLT-4 leukemia. Particulars: 10 µM unless noted.
Another assay relates to SR leukemia. As to conditions: 10 µM unless noted.
Another assay concerns RPMI-8226 leukemia. Particulars: 10 µM unless noted.
Another assay deals with OVCAR-8 ovarian. Particulars: 10 µM unless noted.
The next assay relates to OVCAR-4 ovarian. Particulars: 10 µM.
A further assay has as its system SK-OV-3 ovarian. Particulars: 10 µM unless noted.
Another assay concerns OVCAR-3 ovarian. As to conditions: 10 µM unless noted.
The test system of the next assay is HS 578T breast. As to conditions: 10 µM unless noted.
The next assay deals with OVCAR-5 ovarian. Particulars: 10 µM unless noted.
The next assay relates to IGROV1 ovarian. Particulars: 10 µM unless noted.
Another assay has as its system NCI/ADR-RES ovarian. Particulars: 10 µM unless noted.

`Cc1cc(NN=C(c2ccc(O)cc2)c2ccc(O)cc2)c([N+](=O)[O-])cc1[N+](=O)[O-]`: the growth with SK-MEL-2 melanoma was 0.57% (active); in the assay with EKVX NSCLC, 14.9%; in the assay on SN12C renal, 74.2%; in the assay with UO-31 renal, 6.74% (active); with TK-10 renal, 51.4%; with ACHN renal, 43.7%. Further, the growth in the assay on CAKI-1 renal was 65.1%; with A498 renal, 85.9%; with CCRF-CEM leukemia, 119%; in the assay with MOLT-4 leukemia it was 108%; with SR leukemia, 84.9%; in the assay on RPMI-8226 leukemia, 123%. Besides, the growth in the assay with OVCAR-8 ovarian was 0.819% (active); in the assay with OVCAR-4 ovarian, 52.6%; with SK-OV-3 ovarian, 73.5%; with OVCAR-3 ovarian, 63.3%; in the assay with HS 578T breast, 71.3%.

Consider `O=C(N/N=C1\c2ccccc2-c2cccc(C(=O)O)c21)c1ccc(O)cc1`, for which the growth with SK-MEL-2 melanoma is 102%; with EKVX NSCLC it was 97.2%; with SN12C renal, 91.1%; in the assay with UO-31 renal it was 80.4%; with TK-10 renal, 98.1%; in the assay with ACHN renal it was 99.5%. Moreover, the growth was 86.9% in the assay on CAKI-1 renal; 89.9% in the assay on CCRF-CEM leukemia; 99.8% in the assay with MOLT-4 leukemia; 110% in the assay on SR leukemia; 94.2% with RPMI-8226 leukemia; 97.4% in the assay on OVCAR-8 ovarian. Besides, the growth is 102% with OVCAR-5 ovarian; 101% with OVCAR-4 ovarian; 101% in the assay with SK-OV-3 ovarian; 97.6% in the assay with IGROV1 ovarian; 96.6% with OVCAR-3 ovarian; 82% with HS 578T breast. For the same molecule, the growth in the assay with NCI/ADR-RES ovarian was 99.8%.

Take `CCOC(=O)Nc1ccc2c(c1)/C(=N\NC(=S)NC)c1ccccc1-2`: the growth is 101% in the assay with SK-MEL-2 melanoma; 79.7% in the assay on EKVX NSCLC; 73.8% with SN12C renal; 104% in the assay with UO-31 renal; 76.7% with TK-10 renal; 83.7% in the assay with ACHN renal. Besides, the growth was 81.4% with CAKI-1 renal; 61.8% in the assay on CCRF-CEM leukemia; 87.4% in the assay on MOLT-4 leukemia; 63.9% in the assay with SR leukemia; 58.7% in the assay with RPMI-8226 leukemia; 83% in the assay on OVCAR-8 ovarian. For the same molecule, the growth with OVCAR-4 ovarian was 92.3%; with SK-OV-3 ovarian, 112%; in the assay on IGROV1 ovarian, 100%; in the assay on OVCAR-3 ovarian, 95.6%; with HS 578T breast, 90.4%; with NCI/ADR-RES ovarian, 76.7%.

In the case of `Cn1cc(-c2noc(-c3cn(C)c4ncc(F)cc34)n2)c2ccccc21`, the growth is 93.8% in the assay on SK-MEL-2 melanoma; 34.3% in the assay on EKVX NSCLC; 33.6% in the assay on SN12C renal; 61.7% in the assay on UO-31 renal; 38.9% in the assay with TK-10 renal; 66.3% in the assay with ACHN renal. Moreover, the growth was 47.1% in the assay with CAKI-1 renal; 78% in the assay with CCRF-CEM leukemia; 77.4% with MOLT-4 leukemia; 69.1% in the assay with SR leukemia; 78.2% with RPMI-8226 leukemia; 40% with OVCAR-8 ovarian. Besides, the growth was 75.1% with OVCAR-5 ovarian; -29.4% (active) with OVCAR-4 ovarian; 7.74% (active) in the assay on SK-OV-3 ovarian; 45% in the assay with IGROV1 ovarian; 32.5% in the assay with OVCAR-3 ovarian; 30.9% with HS 578T breast. The growth in the assay with NCI/ADR-RES ovarian was 58.2%.

`C[C@@H]1C[C@H]2C(=O)O[C@@H](C)[C@H](NC(=O)[C@H](Cc3cc(F)cc(F)c3)NC(=O)Nc3ccc(Cl)cc3F)C(=O)N3C[C@H](O)C[C@H]3C(=O)N3CCN(C)C[C@H]3C(=O)N[C@@H](C)C(=O)N2C1`: the growth in the assay with SK-MEL-2 melanoma is 29.6%; with EKVX NSCLC, 69.8%; in the assay with SN12C renal it was 22.9%; in the assay with UO-31 renal, 83%; in the assay with TK-10 renal it was 91.7%; in the assay with ACHN renal it was 104%. For the same molecule, the growth in the assay with CAKI-1 renal is 72.7%; in the assay on CCRF-CEM leukemia, 53.7%; in the assay with MOLT-4 leukemia it was 41.7%; in the assay on SR leukemia it was 40.3%; with RPMI-8226 leukemia, 20.4%; in the assay with OVCAR-8 ovarian, 39.1%. For the same molecule, the growth is 41.9% in the assay on OVCAR-5 ovarian; 16.4% in the assay with OVCAR-4 ovarian; 51.3% in the assay with IGROV1 ovarian; 20.4% in the assay on OVCAR-3 ovarian; 37.9% with HS 578T breast; 105% in the assay with NCI/ADR-RES ovarian.

For `O=C(Nc1ccccc1)Nc1ccc(C(=O)/C=C/c2ccc(N3CCCC3)cc2)cc1`, the growth is 17.9% in the assay with SK-MEL-2 melanoma; 74.2% with EKVX NSCLC; 66.5% in the assay on SN12C renal; 67.7% with UO-31 renal; 102% in the assay on TK-10 renal; 83.6% in the assay on ACHN renal. Also, the growth was 61.7% in the assay with CAKI-1 renal; 72.6% in the assay with CCRF-CEM leukemia; 67.5% with MOLT-4 leukemia; 98.9% in the assay with SR leukemia; 78.3% in the assay on RPMI-8226 leukemia; 81.7% with OVCAR-8 ovarian. In addition, the growth was 83.2% in the assay with OVCAR-5 ovarian; 66.1% with SK-OV-3 ovarian; 92.1% with IGROV1 ovarian; 43% in the assay on OVCAR-3 ovarian; 38.2% in the assay with HS 578T breast; 28.6% in the assay with NCI/ADR-RES ovarian.

In the case of `Clc1ccc2nc(-c3ccc(-c4ccc(/C=N/NC5=NCCN5)cc4)s3)cn2c1`, the growth with SK-MEL-2 melanoma was 110%; with EKVX NSCLC, 90.8%; with SN12C renal, 88.6%; in the assay with UO-31 renal it was 72.8%; in the assay with TK-10 renal it was 123%; in the assay on ACHN renal it was 103%. Also, the growth with CAKI-1 renal was 106%; in the assay on CCRF-CEM leukemia it was 76.3%; in the assay on MOLT-4 leukemia, 79.7%; in the assay on SR leukemia, 8.33% (active); in the assay with RPMI-8226 leukemia it was 53.5%; in the assay with OVCAR-8 ovarian, 102%. The growth was 107% with OVCAR-5 ovarian, 87.1% with OVCAR-4 ovarian, 94.6% in the assay with IGROV1 ovarian and 99.3% in the assay on NCI/ADR-RES ovarian.

In the case of `O=C(CCCSc1nc(-c2ccccc2)cc(-c2ccccc2)n1)NO`, the growth is 3.29% (active) with SK-MEL-2 melanoma; 10.3% in the assay with EKVX NSCLC; 12.3% in the assay on SN12C renal; -13.9% (active) with UO-31 renal; 9.4% (active) in the assay on TK-10 renal; 0.594% (active) in the assay on ACHN renal. Moreover, the growth in the assay on CAKI-1 renal was 1.69% (active); in the assay on CCRF-CEM leukemia it was 3.58% (active); in the assay with MOLT-4 leukemia, 4.55% (active); in the assay on SR leukemia, 1.05% (active); in the assay with RPMI-8226 leukemia, 14.9%; in the assay on OVCAR-8 ovarian it was 5.38% (active). For the same molecule, the growth is 9.78% (active) in the assay on OVCAR-5 ovarian; 11.9% with OVCAR-4 ovarian; -18.6% (active) in the assay with SK-OV-3 ovarian; 12.6% in the assay on IGROV1 ovarian; -5.33% (active) with OVCAR-3 ovarian; -12.1% (active) with NCI/ADR-RES ovarian.
